Screening results deposited in PubChem BioAssay by National Center for Advancing Translational Sciences (NCATS).
ALOX15 inhib – 15-hLO (ALOX15) enzyme inhibition | purified 15hLO-1, xylenol orange hydroperoxide absorbance | Potency, µM (highest dose often 57.1 µM), without a hit: top-dose activity change, negative = inhibition, actives largely listed as inhibitors | 1.4% of 74,000 active | AID 887; note: potency is the fitted concentration of half-maximal effect; % is set by controls: 0 for no effect and ±100 for the full control effect; nearly all actives have a fitted effect of over 55% in size
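Compounds were preincubated 15 min at room temperature with 40 nM purified human enzyme (25 mM Hepes pH 7.5, 0.01% Triton X-100); 50 uM arachidonic acid reacted 6 min. Fe-xylenol orange detection, 30 min, absorbance ratio 573/405 nm.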
Pol III holo inh – DNA polymerase III holoenzyme inhibition | reconstituted DNA polymerase III holoenzyme replication, biochemical | Potency, µM (highest dose often 57.1 µM), inactives show top-dose activity change, negative = inhibition | 0.25% of 71,000 active; note: potency is the fitted concentration of half-maximal effect; % is set by controls: 0 for no effect and ±100 for the full control effect
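Reconstituted *E. coli* holoenzyme (0.35 nM Pol III, 1 nM beta, 154 nM SSB, 2 nM primase) was preincubated with compound for 15 min at RT. Synthesis on 1.4 nM ssM13Gori ran 35 min, then was stopped with PicoGreen/EDTA and read as dsDNA fluorescence.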
Tau fil binding – tau filament binding. Potency, µM (series often up to 57.1 µM), for inactives: at the top dose activity change, negative = inhibition. recombinant tau filaments, thioflavin S fluorescence, 15 h; filaments grown with octadecylsulfate alongside compound. 2% of 71,000 active. AID 596. P10636;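 note: potency is the fitted concentration of half-maximal effect; % is set by controls: 0 for no effect and ±100 for the full control effect; actives lower thioflavin S fluorescence by blocking filaments or displacing dye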
Target sequence (P10636 whole entry, looked up): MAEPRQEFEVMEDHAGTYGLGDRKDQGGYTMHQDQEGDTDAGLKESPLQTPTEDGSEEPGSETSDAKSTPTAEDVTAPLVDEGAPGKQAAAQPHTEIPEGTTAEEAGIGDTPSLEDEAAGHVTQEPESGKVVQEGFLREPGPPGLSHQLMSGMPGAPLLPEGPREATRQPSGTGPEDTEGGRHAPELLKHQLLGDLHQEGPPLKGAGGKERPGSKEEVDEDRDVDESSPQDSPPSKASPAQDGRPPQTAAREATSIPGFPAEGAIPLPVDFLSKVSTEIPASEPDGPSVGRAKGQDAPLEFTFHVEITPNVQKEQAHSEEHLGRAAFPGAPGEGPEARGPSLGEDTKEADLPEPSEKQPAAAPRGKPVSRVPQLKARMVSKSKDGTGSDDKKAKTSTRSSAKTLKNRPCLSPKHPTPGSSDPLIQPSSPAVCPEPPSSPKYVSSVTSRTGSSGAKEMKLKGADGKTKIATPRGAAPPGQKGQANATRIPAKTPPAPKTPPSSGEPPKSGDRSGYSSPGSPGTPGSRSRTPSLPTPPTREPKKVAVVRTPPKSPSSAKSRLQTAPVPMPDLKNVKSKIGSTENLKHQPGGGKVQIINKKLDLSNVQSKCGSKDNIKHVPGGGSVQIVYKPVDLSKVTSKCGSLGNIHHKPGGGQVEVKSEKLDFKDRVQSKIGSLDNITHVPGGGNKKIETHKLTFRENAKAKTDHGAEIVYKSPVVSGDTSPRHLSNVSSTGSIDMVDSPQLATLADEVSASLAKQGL
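Assay mix: 1 uM His-tagged tau, 30 uM sodium octadecylsulfate, thioflavine S dye in HEPES/NaCl/DTT buffer. Compound is added prior to the inducer. Fluorescence after 15 h at 37 C.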
BRCT PPI green – blocks human BRCA1 BRCT binding to phosphopeptide, green readout | P38398 | BRCA1 BRCT-phosphopeptide binding, green fluorescence polarization | Potency, µM (series often up to 76.9 µM), without a hit: at the highest dose activity change, negative = inhibition, usual class: inhibitors | 0.05% of 75,000 active;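 note: potency is the fitted concentration of half-maximal effect; plate controls were peptide without protein for full effect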
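Compounds were incubated for 12 min at room temperature with a complex of 100 nM fluorescein-tagged pBACH1 decapeptide and 250 nM His-tagged BRCT protein. Buffer was phosphate pH 7.3 with EDTA, DTT and Tween 20. Disruption of binding lowers the polarization signal.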
YjeE inh – inhibitors of E. coli YjeE (TsaE) | purified YjeE enzyme, qHTS inhibition assay | Potency, µM | 0.05% of 71,000 active
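Fluorescence polarization of a BODIPY Texas Red–ADP probe (2 uM) bound to purified YjeE (10 uM) was read after 15 min room-temperature incubation with compounds. Loss of polarization marks inhibitors; ADP serves as titrated control.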
BRCT inh red – disrupts BRCA1 BRCT binding to phosphoprotein, red fluorophore readout; P38398; BRCT-phosphopeptide binding, red fluorescence polarization; Potency, µM (top dose mostly 76.9 µM), without a hit: top-dose activity change, negative = inhibition, actives largely listed as inhibitors; 0.03% of 75,000 active; note: % is set by controls: 0 for no effect and ±100 for the full control effect
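Fluorescence polarization: 100 nM His-tagged BRCA1 BRCT with 100 nM TAMRA-labelled phospho-BACH1 decapeptide, phosphate buffer pH 7.3 with 150 mM NaCl, DTT, 0.01% Tween 20; 12 min RT. Binding inhibition seen as FP decrease.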
* marks the source's active call; other numbers are inactive results; [ ] = dose if it differs, or a comment. A selection: hits, their analogues and other compounds. The true share with any hit is near 3.3%. Calls come from the whole dose curve; as a rule, active = well fitted curve in the direction sought with a large enough effect; inconclusive = small, poorly fitted or top-dose-only effect, or another doubt; inactive = no such curve, though single readings can be large; an effect the other way counts as inactive or inconclusive.

How did CN[C@@H](CC(C)C)C(=O)N[C@@H]1C(=O)N[C@H](CC(N)=O)C(=O)N[C@H]2C(=O)N[C@H]3C(=O)N[C@H](C(=O)N[C@H](C(=O)O)c4cc(O)cc(O)c4-c4cc3ccc4O)[C@H](O)c3ccc(c(Cl)c3)Oc3cc2cc(c3O[C@@H]2O[C@@H](CO)[C@@H](O)[C@@H](O)[C@H]2O[C@H]2C[C@](C)(N)[C@H](O)[C@H](C)O2)Oc2ccc(cc2Cl)[C@@H]1O do in these assays?
ALOX15 inhib: inconclusive; Pol III holo inh: -6%; Tau fil binding: -4%; BRCT PPI green: -2%; YjeE inh: inactive; BRCT inh red: -3%

Results for CC1CCN(CC(=O)Nc2sc3c(c2C#N)CCC3)CC1 ?
ALOX15 inhib: 25µM*; Pol III holo inh: -1%; Tau fil binding: 22%; BRCT PPI green: 22%; YjeE inh: inactive; BRCT inh red: 0%

Results for O=c1cc(-c2cc(O)c(O)c(O)c2)oc2cc(O)cc(O)c12 ?
ALOX15 inhib: 2.5µM*; BRCT PPI green: -1%; BRCT inh red: 0%

How did CCCCNC(=O)C(C#N)c1nc2ccccc2nc1N1CCCC1 (stereo unspecified) do in these assays?
ALOX15 inhib: 4%; Pol III holo inh: 16%; Tau fil binding: 51%; BRCT PPI green: 4%; YjeE inh: inactive; BRCT inh red: 0%

How did COCCn1c(=O)c(-c2ccc(F)cc2)nc2cnc(Oc3cccc(Cl)c3)nc21 do in these assays?
ALOX15 inhib: -9%; Pol III holo inh: -5%; Tau fil binding: -8%; BRCT PPI green: -4%; YjeE inh: inactive; BRCT inh red: -2%

Results for CC(C)OC(=O)C[C@H](NC(=O)OC(C)(C)C)c1ccccc1 ?
ALOX15 inhib: 4%[11.4 µM]; BRCT PPI green: 0%[15.4 µM]; BRCT inh red: 1%[15.4 µM]

Results for CCN1C(=O)c2c(C)nc3ccccc3c2C1=O ?
ALOX15 inhib: -10%; Pol III holo inh: -14%; Tau fil binding: 16µM*; BRCT PPI green: -5%; YjeE inh: inactive; BRCT inh red: -1%

What do the screens show for `Nc1nc(N)c2nn(-c3ccc(C(=O)O)cc3)nc2n1`?
ALOX15 inhib: 5%[11.4 µM]; Pol III holo inh: -6%[11.4 µM]; Tau fil binding: -1%[11.4 µM]; BRCT PPI green: 0%[15.4 µM]; YjeE inh: inactive; BRCT inh red: 0%[15.4 µM]

What do the screens show for `CCN1C(=O)c2ccc(-c3nc4ccccc4c(=O)o3)cc2C1=O`?
ALOX15 inhib: 3%; Pol III holo inh: -3%; Tau fil binding: -5%; BRCT PPI green: -2%; YjeE inh: inactive; BRCT inh red: 0%

What do the screens show for `COc1cccc(NC(=O)CSc2nc3c(c(-c4ccco4)c2C#N)CCCC3)c1`?
ALOX15 inhib: 4%; Pol III holo inh: -8%; Tau fil binding: inconclusive; BRCT PPI green: 1%; YjeE inh: inactive; BRCT inh red: 0%

Results for Cc1ccc(C(=O)Nc2ccc(N3CCOCC3)cc2)cc1 ?
ALOX15 inhib: -3%; Pol III holo inh: -4%; Tau fil binding: 15%; BRCT PPI green: -4%; YjeE inh: inactive; BRCT inh red: 1%

What do the screens show for `Cc1ccccc1Cn1ccc(NC(=O)c2cc3nc(-c4ccco4)cc(C(F)(F)F)n3n2)n1`?
ALOX15 inhib: -3%; Pol III holo inh: -2%; Tau fil binding: -26%; BRCT PPI green: 1%; YjeE inh: inactive; BRCT inh red: 0%

Results for Cc1cc(C(=O)CSC(=S)SC(C)(C)C)ccc1Cl ?
ALOX15 inhib: -2%[11.4 µM]; Pol III holo inh: -8%[11.4 µM]; Tau fil binding: -12%[11.4 µM]; BRCT PPI green: -7%[15.4 µM]; YjeE inh: inactive; BRCT inh red: -1%[15.4 µM]

How did CCOC(=O)N/N=C1/C[C@@H](O)[C@@H](O)[C@@H]2[C@@H]3C(=O)N(CC)C(=O)[C@H]3CC[C@@H]12 do in these assays?
ALOX15 inhib: 8%[11.4 µM]; BRCT PPI green: -1%[15.4 µM]; BRCT inh red: 0%[15.4 µM]

How did N#C/C(C(N)=O)=c1/ccc2c(c1)N1C3=C(CCCC3)CC3CCCCC31N=2 (stereo unspecified) do in these assays?
ALOX15 inhib: -17%; Pol III holo inh: 1%; Tau fil binding: 5µM*; BRCT PPI green: -1%; YjeE inh: 40µM*; BRCT inh red: -1%

What do the screens show for `COc1ccc(Br)cc1CNc1ccc(O)cc1`?
ALOX15 inhib: inconclusive; Pol III holo inh: -10%; Tau fil binding: 32µM*; BRCT PPI green: -2%; YjeE inh: inactive; BRCT inh red: -8%

Results for CC(C)(C)N1C(=O)[C@H]2[C@H]3[C@H](O)[C@H](O)C/C(=N/OCc4ccccc4)[C@@H]3CC[C@@H]2C1=O ?
ALOX15 inhib: -13%[11.4 µM]; BRCT PPI green: 2%[15.4 µM]; BRCT inh red: 1%[15.4 µM]

Results for N#Cc1cc2ccccc2nc1SCC(=O)Nc1ccc(S(=O)(=O)N2CCCC2)cc1 ?
ALOX15 inhib: -4%; Pol III holo inh: -8%; Tau fil binding: 16µM*; BRCT PPI green: 8%; YjeE inh: inactive; BRCT inh red: -3%

How did COc1ccc(CCNc2nc(-c3ccco3)cc(C(F)(F)F)n2)cc1OC do in these assays?
ALOX15 inhib: -23%; Pol III holo inh: -6%; Tau fil binding: 16%; BRCT PPI green: 2%; YjeE inh: inactive; BRCT inh red: -1%

How did Brc1ccc2ncnc(Nc3ccc(N4CCOCC4)cc3)c2c1 do in these assays?
ALOX15 inhib: -4%; Pol III holo inh: -7%; Tau fil binding: 16µM*; BRCT PPI green: -3%; YjeE inh: inactive; BRCT inh red: -1%

How did CCCCN(C(=O)c1ccc(Cl)cc1)C1CC2CCC(C1)N2C (stereo unspecified) do in these assays?
ALOX15 inhib: 0%; Pol III holo inh: -1%; Tau fil binding: 16µM*; BRCT PPI green: -1%; YjeE inh: inactive; BRCT inh red: 1%

What do the screens show for `C=CCn1cnc2c(c1=O)c1nc3ccccc3nc1n2-c1ccccc1`?
ALOX15 inhib: 4%; Pol III holo inh: -1%; Tau fil binding: -11%; BRCT PPI green: 2%; YjeE inh: inactive; BRCT inh red: 0%

What do the screens show for `CC12C=C(/C=C/c3ccc(Br)cc3)C(C)(C1)C(c1ccc(Br)cc1)CC2=O` (stereo unspecified)?
ALOX15 inhib: -12%[11.4 µM]; BRCT PPI green: -4%[15.4 µM]; BRCT inh red: 0%[15.4 µM]

Results for COc1ccccc1CNc1ccc(N2CCCCC2)cc1 ?
ALOX15 inhib: 16µM*; Pol III holo inh: 0%; Tau fil binding: 10µM*; BRCT PPI green: 0%; YjeE inh: inactive; BRCT inh red: 0%
